# Laboratory results from PubChem BioAssay (Tox21).
# Results filed as inconclusive are left out. A structure can be active in one record and inactive in another. Activity calls are given as the source filed them. Calls follow the shape of the full dose curve. Residues, ends and D or L forms follow the SMILES beside them.
# Biological target: Acetylcholinesterase (Homo sapiens) (UniProt P22303)
# Assay: Acetylcholinesterase (AChE) small molecule antagonists: colormetric cell-based qHTS assay (AID 1347395); also: nearly all actives have a fitted effect of over 30% in size
# Details: SH-SY5Y cells AChE activity, colorimetric (Ellman); series mostly up to 115 µM; activity, negative = inhibition: at the top concentration
# Summary of the method: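 After overnight attachment at 37 C, SH-SY5Y cells get 30 min compound exposure; detection cocktail (acetylthiocholine, DTNB) then incubates 90 min at 37 C, and absorbance reflects AChE-generated thiocholine.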
# % is scaled to controls: 0 for no effect and ±100 for the full control effect; potency is read from the fitted curve at half-maximal effect.
# Acetylcholinesterase (Homo sapiens), sequence (P22303 whole entry, looked up): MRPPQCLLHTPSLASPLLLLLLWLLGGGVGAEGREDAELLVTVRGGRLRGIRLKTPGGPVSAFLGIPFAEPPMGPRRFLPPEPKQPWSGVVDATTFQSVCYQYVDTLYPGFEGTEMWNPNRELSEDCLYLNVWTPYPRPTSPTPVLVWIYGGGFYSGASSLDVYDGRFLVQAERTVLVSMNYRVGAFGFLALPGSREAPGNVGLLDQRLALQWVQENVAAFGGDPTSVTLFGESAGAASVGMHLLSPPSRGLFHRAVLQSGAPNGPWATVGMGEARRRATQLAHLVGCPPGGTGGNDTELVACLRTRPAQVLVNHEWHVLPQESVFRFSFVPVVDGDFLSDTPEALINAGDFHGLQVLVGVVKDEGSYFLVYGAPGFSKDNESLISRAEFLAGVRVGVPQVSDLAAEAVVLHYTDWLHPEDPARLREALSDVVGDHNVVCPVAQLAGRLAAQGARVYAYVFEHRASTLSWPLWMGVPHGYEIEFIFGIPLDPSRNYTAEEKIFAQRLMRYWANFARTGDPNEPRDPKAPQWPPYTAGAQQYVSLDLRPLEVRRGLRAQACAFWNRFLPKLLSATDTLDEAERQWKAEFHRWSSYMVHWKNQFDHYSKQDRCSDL
Structure (SMILES),"activity, negative = inhibition",Potency
CC(C)(C)CC(C)(C)N,-0.28% (inactive),–
CCC(Cl)CC(Cl)C(Cl)C(Cl)C(Cl)C(C)Cl (stereo not given),-0.388% [at 23.6 µM] (inactive),–
O=C(NCCCN1CCOCC1)c1ccc(Cl)cc1,0.604% [at 52.9 µM] (inactive),–
COC(=O)[C@H](Cc1ccccc1)NC(=O)[C@@H](N)CC(=O)O (H-Asp-Phe-OMe),–,inactive
CC(C)=CCC[C@](C)(O)[C@@H]1CC=C(C)CC1,1.57% (inactive),–
Cc1nnc(NS(=O)(=O)c2ccc(N)cc2)s1,–,inactive
CCCCN(CCN(CCCC)C(=O)N1CCOCC1)C(=O)N1CCOCC1,6.95% [at 52.9 µM] (inactive),–
CCNc1nc(N)nc(Cl)n1,0.931% (inactive),–
O=C(Nc1ccccc1SSc1ccccc1NC(=O)c1ccccc1)c1ccccc1,–,inactive
O=C(O)CCSCCC(=O)O,1.58% (inactive),–
c1cc(CN2CCCCC2)cc(OCCCNc2nc3ccccc3s2)c1,–,15.5 µM (active)
CC(=O)CCc1ccccc1,–,inactive
Cc1cc(Nc2ccc(O)cc2)ccc1N,-0.921% (inactive),–
CCCCC(C=O)CC (stereo not given),–,inactive
CC(C)c1ccccc1O,-0.841% (inactive),–
C=C(C)C(=O)OCCCCCCCCCC,4.65% (inactive),–
O=C=NC1CCC(CC2CCC(N=C=O)CC2)CC1 (stereo not given),-7.19% (inactive),–
CCCCCCC/C=C/C=O,-6.27% (inactive),–
CCCC1O[C@@H]2C[C@H]3[C@@H]4CCC5=CC(=O)C=C[C@]5(C)[C@H]4[C@@H](O)C[C@]3(C)[C@]2(C(=O)CO)O1 (stereo not given in full),–,inactive
O=C(O)C(=O)Cc1ccccc1,5.13% (inactive),–

Structure (SMILES),"activity, negative = inhibition",Potency
CCC(=O)CC(C)CC (stereo not given),-0.199% [at 0.435 µM] (inactive),–
NS(=O)(=O)c1cc2c(cc1Cl)NC=NS2(=O)=O,-14% [at 52.9 µM] (inactive),–
CCOc1ccc(OCC)c(Cl)c1,-1.7% (inactive),–
CCN(CC)c1ccc(N=Nc2ccccc2)cc1,13.3% (inactive),–
CC(C)(c1ccc(O)cc1)c1ccc(O)cc1,–,inactive
CN1C(C(=O)Nc2ccccn2)=C(O)c2sccc2S1(=O)=O,0.924% [at 52.9 µM] (inactive),–
CCc1cccc(CC)c1,0.248% (inactive),–
O=C(O)CCCCCCCC(=O)O,–,inactive
NC(CO)C(=O)NNCc1ccc(O)c(O)c1O (stereo not given),-1.06% [at 52.9 µM] (inactive),–
CCCCCCCCC(=O)O,–,3.07 µM (active) and inactive
Cc1ccc(C(=O)O)cc1[N+](=O)[O-],-0.445% (inactive),–
CCOC(=O)C(C)C(C)=O (stereo not given),-1.48% (inactive),–
CC(C)OCCO,3.42% (inactive),–
CC12CCC(CC1=O)C2(C)C (stereo not given),3.34% (inactive),–
COc1c2ccoc2cc2oc(=O)ccc12,–,inactive
CC1CC(O)CC(C)(C)C1 (stereo not given),1.68% (inactive),–
Sc1nc(S)nc(S)n1,7.1% [at 52.9 µM] (inactive),–
CCCCCCCCCCCCCO,–,inactive
C=CCc1ccc(O)c(OC)c1,–,inactive
OB(O)O,–,inactive

# Biological target: Acetylcholinesterase (Homo sapiens) (UniProt P22303)
# Assay: Acetylcholinesterase (AChE) small molecule antagonists: enzyme-based qHTS assay (AID 1347397); also: nearly all actives have a fitted effect of over 55% in size
# Details: Potency: AChE enzyme activity inhibition; outcome: AChE enzyme activity inhibition; series mostly up to 115 µM; activity change, negative = inhibition: at the top concentration
# Summary of the method: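 Tox21 library chemicals are tested in qHTS format against recombinant human AChE. The enzyme, dispensed at 50 mU/mL, sits with compound for 30 min at room temperature. A DTNB–acetylthiocholine cocktail follows, and colour is read after 10 min.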
Structure (SMILES),"activity change, negative = inhibition",Potency
CC(C)(C)CC(C)(C)N,0.682% (inactive),–
CCC(Cl)CC(Cl)C(Cl)C(Cl)C(Cl)C(C)Cl (stereo not given),-3.68% [at 23.6 µM] (inactive),–
O=C(NCCCN1CCOCC1)c1ccc(Cl)cc1,-0.0051% [at 53 µM] (inactive),–
COC(=O)[C@H](Cc1ccccc1)NC(=O)[C@@H](N)CC(=O)O (H-Asp-Phe-OMe),–,inactive
CC(C)=CCC[C@](C)(O)[C@@H]1CC=C(C)CC1,-2.97% (inactive),–
Cc1nnc(NS(=O)(=O)c2ccc(N)cc2)s1,–,inactive
CCCCN(CCN(CCCC)C(=O)N1CCOCC1)C(=O)N1CCOCC1,2.03% [at 53 µM] (inactive),–
CCNc1nc(N)nc(Cl)n1,1.05% (inactive),–
O=C(Nc1ccccc1SSc1ccccc1NC(=O)c1ccccc1)c1ccccc1,–,inactive
O=C(O)CCSCCC(=O)O,0% (inactive),–
c1cc(CN2CCCCC2)cc(OCCCNc2nc3ccccc3s2)c1,–,27.5 µM (active)
CC(=O)CCc1ccccc1,–,inactive
Cc1cc(Nc2ccc(O)cc2)ccc1N,-10.5% (inactive),–
CCCCC(C=O)CC (stereo not given),–,inactive
CC(C)c1ccccc1O,-1.29% (inactive),–
C=C(C)C(=O)OCCCCCCCCCC,3.83% (inactive),–
O=C=NC1CCC(CC2CCC(N=C=O)CC2)CC1 (stereo not given),1.34% (inactive),–
CCCCCCC/C=C/C=O,-9.76% (inactive),–
CCCC1O[C@@H]2C[C@H]3[C@@H]4CCC5=CC(=O)C=C[C@]5(C)[C@H]4[C@@H](O)C[C@]3(C)[C@]2(C(=O)CO)O1 (stereo not given in full),–,inactive
O=C(O)C(=O)Cc1ccccc1,-0.129% (inactive),–

Structure (SMILES),"activity change, negative = inhibition",Potency
CCC(=O)CC(C)CC (stereo not given),1.36% [at 0.435 µM] (inactive),–
NS(=O)(=O)c1cc2c(cc1Cl)NC=NS2(=O)=O,–,inactive
CCOc1ccc(OCC)c(Cl)c1,-0.598% (inactive),–
CCN(CC)c1ccc(N=Nc2ccccc2)cc1,3.83% (inactive),–
CC(C)(c1ccc(O)cc1)c1ccc(O)cc1,–,inactive
CN1C(C(=O)Nc2ccccn2)=C(O)c2sccc2S1(=O)=O,5.92% [at 53 µM] (inactive),–
CCc1cccc(CC)c1,-0.0816% (inactive),–
O=C(O)CCCCCCCC(=O)O,–,inactive
NC(CO)C(=O)NNCc1ccc(O)c(O)c1O (stereo not given),-5.08% [at 53 µM] (inactive),–
CCCCCCCCC(=O)O,–,inactive
Cc1ccc(C(=O)O)cc1[N+](=O)[O-],-1.36% (inactive),–
CCOC(=O)C(C)C(C)=O (stereo not given),0.543% (inactive),–
CC(C)OCCO,1.06% (inactive),–
CC12CCC(CC1=O)C2(C)C (stereo not given),-0.0014% (inactive),–
COc1c2ccoc2cc2oc(=O)ccc12,–,inactive
CC1CC(O)CC(C)(C)C1 (stereo not given),-0.242% (inactive),–
Sc1nc(S)nc(S)n1,4.62% [at 53 µM] (inactive),–
CCCCCCCCCCCCCO,–,inactive
C=CCc1ccc(O)c(OC)c1,–,inactive
OB(O)O,–,inactive
